# This is a sample that favours compounds with a hit; in the whole collection about 4.7% have one here.
# tim10-1 inh: growth inhibitors of tim10-1 mutant yeast, primary screen, luminescence, uHTS | S. cerevisiae tim10-1 ts strain growth, BacTiter-Glo, 24 h | inhibition, % at 20 µM | 330,000 compounds, 2.2% hits | AID 463190, 2010;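 active = inhibition of at least 40%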;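 also: mutant grown at 25 °C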
# tim23-1 inh: growth inhibitors of tim23-1 mutant yeast, primary screen, luminescence, uHTS | inhibition, % at 20 µM | S. cerevisiae tim23-1 growth, BacTiter-Glo luminescence, 24 h | 330,000 compounds, 1.3% hits;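 active = growth inhibition of the mutant yeast at or above 50%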;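 also: temperature-sensitive mutant grown at 25 °C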
# SKKanGAS inh: S. pyogenes SKKanGAS growth inhibitors in kanamycin, primary screen, streptokinase expression inhibitor project, SKKanGAS strain, BacTiter-Glo luminescence | AID 1662, 2009 | 6 h | 300,000 compounds, 1.3% hits | inhibition, % at 7.5 µM;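 active = mean replicate score, as percent of positive control median, at least 50; inconclusive = mean below 50 but one replicate at or above 50; inactive = mean and every replicate below 50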;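 also: strain carries kanamycin resistance gene driven by streptokinase promoter and grows in 40 µg/ml kanamycin; loss of luminescence reflects streptokinase promoter inhibition or plain growth inhibition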
# Calb FLC: C. albicans growth inhibition with fluconazole, primary screen, CaCi-2 strain, Alamar Blue fluorescence | C. albicans CaCi-2 (fluconazole-resistant clinical isolate) + fluconazole, 48 h | 300,000 compounds, 0.57% hits | AID 1979, 2009 | growth inhibition, % (test concentration not listed);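 active = growth inhibition above about 58% in most replicates, limit read from the data, passing the limit was not always enough; inconclusive = exactly half the replicates above a set limit; inactive = most replicates below a set limit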;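 also: all wells also contain fluconazole at 8 µg/ml as a sub-toxic cotreatment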
# TIM10 inh: growth inhibitors of isogenic TIM10 control yeast, primary screen, counter-screen for tim10-1 yeast inhibitor project, luminescence, uHTS; S. cerevisiae TIM10 strain growth, BacTiter-Glo luminescence, 24 h; 330,000 compounds, 1.4% hits; inhibition, % at 10 µM; AID 463195, 2010;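 active = inhibition of 40% or more at the single tested concentration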;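 also: wild-type TIM10 isogenic control strain grown at permissive 25 °C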
# PfHsp90 yeast 2: growth inhibition of PfHsp90-expressing yeast, primary screen, antimalarial PfHsp90 inhibitor project, S. cerevisiae, BacTiter-Glo luminescence, single point, set 2 | BacTiter-Glo ATP, 48 h; yeast lacking PDR1 and PDR3 efflux regulators | inhibition, % at 9.4 µM | 310,000 compounds, 0.32% hits;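 active = every replicate shows inhibition above about 80%, whatever the replicate mean, limit read from the data; inconclusive = mean inhibition reaches the set limit but some replicate falls short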
# tim10-1 conf: growth inhibitors of tim10-1 mutant yeast, confirmation, single concentration, luminescence, S. cerevisiae | inhibition, % at 20 µM | 7,400 compounds, 56% hits | S. cerevisiae tim10-1 ts strain growth, BacTiter-Glo, 24 h | shares compounds with tim10-1 inh | AID 463213, 2010;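 active = inhibition of yeast growth at or above a set limit in either of two repeat tests at 20 µM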;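 also: tim10-1 mutant grown at permissive 25 °C to find synthetic lethal compounds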
# Hits are given with their value; . = inactive; ? = inconclusive; / = no result shown.
SMILES,tim10-1 inh,tim23-1 inh,SKKanGAS inh,Calb FLC,TIM10 inh,PfHsp90 yeast 2,tim10-1 conf
COc1cc(/C=N\NC(=O)CNC(=O)C2COc3ccccc3O2)ccc1O (stereo not given),.,.,.,.,.,.,/
CC(C(=O)NCc1ccc(Cl)cc1)n1cccc1C(=O)c1ccccc1 (stereo not given),41.0,.,.,.,.,.,.
COc1ccc(OC)c(C(=O)COC(=O)c2cc(C)oc2C)c1,.,.,.,.,.,.,/
CCOC(=O)c1nnc(-c2ccc(C)cc2)nc1Oc1ccccc1Cl,.,.,.,.,.,/,/
Cc1ccc(OCC(=O)N/N=C\c2cn(C)c3ccccc23)c([N+](=O)[O-])c1,40.8,.,.,.,.,.,.
COc1ccc(-c2nc(-c3ccccn3)no2)cc1,48.9,.,/,/,.,85.9,55.7
Cn1c(/C=C/c2ccc(Br)cc2)c([N+](=O)[O-])c(=O)n(C)c1=O,42,.,.,.,.,.,.
O=C(c1ccc2c(c1)N(Cc1ccccc1)CCS2)N1CCCCC1,43,.,.,.,.,.,.
O=C1C2C3C=CC(C4CC34)C2C(=O)N1/N=C/c1ccc(-c2ccc([N+](=O)[O-])cc2)o1 (stereo not given),.,.,/,/,.,.,/
CN(C)C(=O)C12CCC(C)(c3nc4ccccc4nc31)C2(C)C (stereo not given),42,.,.,.,.,.,.
Oc1c(Cl)cc(Cl)cc1/C=C/c1ccc2cccc(O)c2n1,43.2,.,102.2,.,.,.,33.1
CNC(=S)N1N=C(c2ccc(C)cc2)CC1c1ccc(Cl)cc1 (stereo not given),.,.,.,.,.,.,/
COc1ccccc1N1CCN(C(=O)c2cc(-c3ccc4c(c3)OCO4)on2)CC1,.,.,.,.,.,.,/
CC1CN(c2nc3c(c(=O)n(Cc4ccc(Cl)cc4)c(=O)n3C)n2C)CC(C)O1 (stereo not given),44,.,.,.,.,.,.
Cc1cc(Cl)ccc1OCC(=O)Nc1ccc(CN2CCOCC2)cc1,.,.,.,.,.,.,/
O=C(N/N=C/c1ccc([N+](=O)[O-])o1)c1cn(-c2ccccc2)nc1-c1ccccc1,54,.,.,.,.,.,.
Oc1ccc(-c2n[nH]c(=S)n2Cc2ccccc2)cc1,.,.,.,.,.,.,/
O=C(CCN1C(=O)c2ccccc2C1=O)C1=NN[C@@H]2C(=O)N(c3ccc4c(c3)OCO4)C(=O)[C@H]12,.,.,.,.,.,/,/
Cc1ccc(-n2nnnc2-c2cnn(-c3ccc(F)cc3)c2C(F)(F)F)cc1,41.4,.,.,.,.,.,.
COc1ccc(NC(=O)c2cn(CCC#N)nc2-c2cccs2)cc1,41.4,.,.,.,.,.,.
Cc1ccc(-c2noc(CN(C(=O)C(c3ccccc3)c3ccccc3)C(C)C)n2)cc1,41,.,.,.,.,.,.
COc1cccc(OC)c1C(=O)Nc1ccc(Br)c(C(=O)c2ccccc2)c1,41,.,.,.,.,.,.
CCc1cc(C(=O)N2CCN(c3ncc(C(F)(F)F)cc3Cl)CC2)sc1C,42,.,?,.,.,.,35
Cn1cccc1Cc1nnc(SCC(=O)Nc2ccc(F)cc2)n1CCc1ccccc1,42,.,.,.,.,.,.
O=C(O)CC(=O)Nc1cc(Cl)ccc1O,.,.,.,.,.,.,/
SMILES,tim10-1 inh,tim23-1 inh,SKKanGAS inh,Calb FLC,TIM10 inh,PfHsp90 yeast 2,tim10-1 conf
C=C1CCC[C@]2(C)C[C@H]3OC(=O)C(CNCCN(CC)CC)[C@H]3CC12 (stereo not given in full),52,.,.,.,.,.,48
CCOc1ccc(OCCC(=O)N(CC)CC(=O)NCc2cccs2)cc1,.,.,/,/,.,.,/
O=C(N/N=C/c1c(O)n(Cc2ccccc2)c(=O)c2ccccc12)c1cccnc1,.,.,.,.,.,.,/
CCOC(=O)c1nnc(-c2ccc(C)cc2)nc1Oc1ccc(Cl)cc1Cl,50,.,.,.,.,.,31
Cc1cc(Nc2nc3ccccc3nc2Cl)n(-c2ccccc2)n1,.,.,.,.,.,.,.
CCOc1c(Cl)cc(CNCC(O)c2ccccc2)cc1OC (stereo not given),.,.,.,.,.,.,/
Cc1c(-c2ccccc2)c(=O)oc2ccc(O)cc12,.,.,.,.,.,.,/
CCC(C(=O)OC(C)C(=O)Nc1ccc(Cl)cn1)c1ccccc1 (stereo not given),.,.,.,.,.,.,/
CN1CCN(c2ccccc2NC(=O)COc2ccc(Cl)cc2)CC1,.,.,.,.,.,.,/
Cc1cccc(NC(=O)CCc2nnc3ccc(NCc4ccco4)nn23)n1,.,.,.,.,.,.,/
COc1ccc(CNCc2ccc3ccccc3c2)c(OC)c1,.,.,.,.,.,.,/
C#CCOCCOCCOCCNc1nc(N2CCN(C(=O)CCCCCCCCCCNC(=O)[C@H](CCCCN)n3cc(CCO)nn3)CC2)nc(N2CCN(C(=O)CCCCCCCCCCNC(=O)[C@H](CCCN=C(N)N)n3cc(C[C@@H](C)CC)nn3)CC2)n1,42.2,.,/,/,.,.,.
O=C(Nc1ccc(S(=O)(=O)N2CCCCC2)cc1)c1cccnc1Cl,42,.,.,.,.,.,.
COc1ccc(OC)c(C2=Nn3c(nnc3C3CCCCC3)SC2)c1,.,.,.,.,.,.,/
C/C(=N\N1CCN(c2ccc(Cl)cc2)CC1)c1ccco1,.,.,.,.,.,.,/
O=S(=O)(c1cccc(-c2cn3cc(Cl)ccc3n2)c1)N1CCOCC1,42,.,.,.,.,.,32
CC(NC(=O)Cc1ccc(NS(=O)(=O)c2cccc(C(F)(F)F)c2)cc1)c1ccccn1 (stereo not given),.,.,.,.,.,.,/
Cc1ccc(-c2nc(NCc3cccnc3)c3ccccc3n2)cc1,46,.,.,.,.,.,.
COc1cc(NC(=O)CCCN2C(=O)NC(C)(C)C2=O)cc(OC)c1,.,.,/,/,.,.,/
CCCN(C(=O)COC(=O)c1[nH]c(C)c(C(=O)OC)c1C)c1c(N)n(Cc2ccccc2)c(=O)[nH]c1=O,.,.,.,.,.,.,/
O=C(COc1ccccc1C(=O)NCc1ccccc1)Nc1ccccc1,.,.,/,/,.,.,/
Oc1ccc(/C=N/Nc2ncc(Cl)cc2Cl)cc1,45,.,.,.,.,.,.
COc1cccc(/C=N/NC(=O)C(=O)NCc2ccco2)c1O,58,.,.,.,.,.,.
O=C(c1cccc(C(F)(F)F)c1)N1CCC2(CC1)NCCc1[nH]cnc12,.,.,.,.,.,.,/
Cc1cccn2c(=O)c3cc(C(=O)NC4CCCCC4)c(=N)n(Cc4ccccc4)c3nc12,.,.,.,.,.,.,/
